TDP1 inh: inhibitors of human tyrosyl-DNA phosphodiesterase TDP1; Q9NUW8; recombinant TDP1, AlphaScreen DNA substrate cleavage; Potency, µM (highest dose often 130 µM), without a hit: at the top dose activity change, negative = inhibition, most hits filed as inhibitors; hit rate 0.28% among 350,000; AID 485290; also: potency is read from the fitted curve at half-maximal effect; nearly all actives have a fitted effect of over 40% in size
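Signal: AlphaScreen proximity between streptavidin donor and anti-FITC acceptor beads on intact substrate. Reaction: Tdp1 1 nM, substrate 15 nM final, 5 min RT after 15 min compound preincubation.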
TDP1 cell noCPT: qHTS for Inhibitors of human tyrosyl-DNA phosphodiesterase 1 (TDP1): qHTS in cells in absence of CPT; DT40 Tdp1-/- hTDP1 cells, no CPT, ATP luminescence, 48 h; Potency, µM (top dose mostly 46.2 µM), for inactives: at the top dose activity change, negative = growth inhibition, actives largely listed as inhibitors; hit rate 15% among 420,000; AID 686978, 2013; also: potency is read from the fitted curve at half-maximal effect; nearly all actives have a fitted effect of over 55% in size
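Cells were dispensed at 400 per well, compounds added by pin tool, plates incubated ≥48 hr at 37 °C, then CellTiter-Glo added for 30 min at room temperature before luminescence reading. Line: DT40 Tdp1-/- complemented with hTDP1; camptothecin omitted.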
DT40 TDP1 CPT: growth inhibition of DT40 Tdp1-/-;hTDP1 cells with camptothecin (screen for TDP1 inhibitors); hit rate 12% among 420,000; Potency, µM (titrated, usually from 46.2 µM), without a hit: at the top dose activity change, negative = growth inhibition, usual class: inhibitors; chicken DT40 Tdp1-/-;hTDP1 cells + 20 nM CPT, ATP luminescence, 48 h; AID 686979; also: potency is read from the fitted curve at half-maximal effect; nearly all actives have a fitted effect of over 55% in size
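Chicken DT40 Tdp1-/- cells stably complemented with human TDP1 were seeded at 400 cells/well in medium containing 20 nM camptothecin, exposed to pin-transferred compounds, and grown at 37 °C for at least 48 hr. Viability was read as ATP luminescence.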
IL1B secr inh: blocks inflammasome-driven IL-1 beta release. THP-1 LPS/ATP IL-1B secretion, AlphaLISA, 16 h; stronger effect = lower value. activity change, % at 57.5 µM. hit rate 4.7% among 360,000. AID 743279; in the data active = activity change below about -50%; inconclusive = mostly about -30% to -49%
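THP-1 cells pretreated 1 hr with compounds (up to 57.5 uM final), then stimulated with LPS (250 ng/mL final) plus ATP (1.25 mM final); secreted IL-1B measured by AlphaLISA after 16 hr, decreased signal indicating inhibition.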
Six1-Eya2 blk: inhibitors of human Six1/Eya2 interaction; Q15475+O00167; AlphaScreen GST-Six1/His-Eya2 binding, biochemical; stronger effect = lower value; activity change, % (concentration not given with the values); hit rate 0.56% among 360,000; AID 651725; in the data active = activity change below about -65%; inconclusive = mostly about -30% to -63%
Target sequence (O00167 whole entry, looked up): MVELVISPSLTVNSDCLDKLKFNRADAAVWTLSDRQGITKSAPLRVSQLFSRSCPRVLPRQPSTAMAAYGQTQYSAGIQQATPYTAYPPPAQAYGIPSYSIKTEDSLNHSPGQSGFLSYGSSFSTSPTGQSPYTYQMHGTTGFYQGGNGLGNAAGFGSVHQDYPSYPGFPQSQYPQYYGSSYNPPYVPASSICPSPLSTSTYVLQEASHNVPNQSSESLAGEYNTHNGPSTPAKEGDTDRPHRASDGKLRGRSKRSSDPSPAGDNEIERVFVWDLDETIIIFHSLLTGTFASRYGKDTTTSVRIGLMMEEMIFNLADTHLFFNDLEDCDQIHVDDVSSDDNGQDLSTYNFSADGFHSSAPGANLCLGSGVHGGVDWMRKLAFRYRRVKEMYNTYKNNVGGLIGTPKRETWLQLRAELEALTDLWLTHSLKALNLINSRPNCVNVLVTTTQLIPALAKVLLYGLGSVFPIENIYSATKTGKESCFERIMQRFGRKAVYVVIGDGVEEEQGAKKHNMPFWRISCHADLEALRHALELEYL
Target sequence (Q15475 whole entry, looked up): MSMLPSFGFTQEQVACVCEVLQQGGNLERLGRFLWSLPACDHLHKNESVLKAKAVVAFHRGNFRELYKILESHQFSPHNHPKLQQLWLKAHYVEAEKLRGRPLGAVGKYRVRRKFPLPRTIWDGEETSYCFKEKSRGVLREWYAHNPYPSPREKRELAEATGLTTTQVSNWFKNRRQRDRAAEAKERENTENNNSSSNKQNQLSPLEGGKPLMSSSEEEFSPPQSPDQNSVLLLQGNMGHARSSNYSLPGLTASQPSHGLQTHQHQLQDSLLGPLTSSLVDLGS
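Homogeneous AlphaScreen proximity assay pairing GST-Six1 with His-tagged Eya2 (added as 5X mix: 250 nM and 500 nM) in 50 mM Tris pH 8.0, 300 mM NaCl, 1 mM TCEP. Glutathione donor and nickel acceptor beads; 1 h, 37 °C, dark.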
CtBP-E1A blk: CtBP/E1A binding inhibition; activity change, % (test concentration not listed); hit rate 0.49% among 340,000; AlphaScreen GST-E1A/His-CtBP binding, 1536-well; stronger effect = lower value; in the data active = activity change below about -65%; inconclusive = mostly about -30% to -63%
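GST-E1A and His-tagged CtBP (125 nM each as 5X stock) were preincubated with pin-transferred compound for 2 h at 37 °C in the dark, then glutathione donor and nickel acceptor beads were added for 1 h before AlphaScreen reading.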
The depositor's hits bear a star; u = inconclusive; x = no result shown; ! = not active in a repeat. Shown are actives, neighbours in structure and some others; about 18% of the full set was active somewhere. Unless noted, calls follow the shape of the dose curve; as a rule, active = well fitted curve in the direction sought with a large enough effect; inconclusive = small, poorly fitted or top-dose-only effect, or another doubt; inactive = no such curve, though single readings can be large; an effect the other way counts as inactive or inconclusive. % is scaled to controls: 0 for no effect and ±100 for the full control effect.

SMILES	TDP1 inh	TDP1 cell noCPT	DT40 TDP1 CPT	IL1B secr inh	Six1-Eya2 blk	CtBP-E1A blk
Cc1ccc2c(c1)/C(=C/c1ccc(F)cc1)C(=O)N2	x	21µM*	u	-75*	-1	x
CSc1ccc(S(=O)(=O)N2c3ccccc3CC2C)cc1 (centres undefined)	x	21µM*	u	28	8	x
COc1cccc(OCCNC(=O)c2cc(OC)c(OC)c(OC)c2)c1	x	13µM*	u	3	-13	0
COc1ccc(S(=O)(=O)NC2CC2)cc1Cl	x	11%	15%	10	4	8
O=C(Nc1ccc(Br)c2ccccc12)c1ccc2ccccc2c1O	8%	8.2µM*	8.2µM*	-51*	-20	x
CCCc1noc(-c2ccc(NCc3ccccc3OC)c([N+](=O)[O-])c2)n1	9%	7.3µM*	10µM*	x	x	x
CCCCn1c(SCC(=O)Nc2cc(C)on2)nc2cc(S(N)(=O)=O)ccc21	x	-4%	-14%	-17	-1	-11
Cc1cc(NC(=S)NC(=O)c2ccccc2)ccc1-c1cc2ccccc2oc1=O	-1%	2.9µM*	3.3µM*	9	0	-3
Cn1c(CCN2CCCCC2)nc2cc(NC(=O)COc3ccc(Cl)cc3)ccc21	4%	u	u	-83*	-1	2
COc1ccc(-c2sc(Nc3cccc4ccccc34)n[n+]2C)c(C)c1C	x	-19%	u	7	7	5
O=C(NC(c1ccc(F)cc1)c1ccc2ccccc2n1)C1CCN(CCOc2ccc(F)cc2)CC1 (centres undefined)	x	8.2µM*	8.2µM*	u	-30	u
Cc1ccc(NC(=O)COC(=O)CCc2c(C)nc3nc(N)nn3c2C)cc1C	3%	1%	-8%	1	2	-5
C(=Nc1ccc(Nc2ccccc2)cc1)c1ccc2ccccc2c1	1%	12µM*	13µM*	-69*	u	u
COc1ccc(C(=O)N/C(=C\c2ccccc2)C(=O)NC(CCSC)C(=O)O)cc1 (centres undefined)	-1%	0%	1%	15	9	1
COc1ccc(OC)c(/C=C/c2nc3ccccc3c(=O)n2-c2ccc(F)c(Cl)c2)c1	3%	u	u	x	x	x
O=C(CC(C(=O)O)n1ccnc1)c1ccc(Cl)cc1 (centres undefined)	x	7.1µM*	7.1µM*	x	x	x
CCn1c(CSc2ncccn2)nnc1SCC(=O)N1CCCCC1	-5%	5%	8%	9	7	-18
CN1CCN(CCc2nc3cc(NC(=O)COc4ccc(Cl)cc4)ccc3n2C)CC1	4%	u	u	-18	4	-5
CN1CCN(C(=O)C2=C[C@H](c3csc4ccccc34)C[C@H](OCCCCO)O2)CC1	-1%	-6%	u	-19	3	1
CCOC(=O)COc1ccc(S(=O)(=O)c2ccc(OCC(=O)OCC)cc2)cc1	4%	-17%	7%	-92*	8	14
Cc1nn(C)c(C)c1CNC(=O)/C=C/c1ccccc1F	-3%	u	-21%	21	-2	0
O=C(Nc1nnc([C@H]2C[C@H](O)[C@@H](CO)O2)s1)NC(c1ccccc1)c1ccccc1	x	-20%	u	12	0	-4
COC(=O)/C(=C\Nc1ccc(Cl)cc1Cl)NC(=O)c1ccc(OC)cc1	6%	4.1µM*	3.7µM*	-7	-15	-11
O=C(N/N=C\c1ccc([N+](=O)[O-])s1)C1COc2ccccc2O1 (centres undefined)	7%	5.8µM*	2.9µM*	-53*	-2	1
CC(=O)N1CCC(=NNc2nc3ccccc3s2)CC1	8%	3%	3%	7	-1	-7
SMILES	TDP1 inh	TDP1 cell noCPT	DT40 TDP1 CPT	IL1B secr inh	Six1-Eya2 blk	CtBP-E1A blk
Cc1ccc(C)c(N(CC(=O)NC2CCCC2)C(=O)c2cc3cc4cc(C)ccc4nc3s2)c1	-2%	11µM*	8.2µM*	19	7	3
CC(C)C(NC(=O)c1ccccc1)C(=O)OCc1cc([N+](=O)[O-])cc2c1OCOC2 (centres undefined)	4%	12µM*	15µM*	34	17	x
Cc1onc(-c2ccccc2Cl)c1C(=O)Nc1ccccc1C(N)=O	0%	u	u	37	14	-1
O=C1NCCCC1C(=O)Nc1ccccn1 (centres undefined)	3%	3%	-12%	9	3	3
O=C(O)CCCCCCCCc1cn(Cc2ccc(C(=O)c3ccccc3)cc2)nn1	x	4.1µM*	3.7µM*	74	-19	u
Cc1cc(C)c(C(=O)/C=C/c2ccco2)c(=O)[nH]1	16µM*	-6%	3%	u	-8	-3
COc1ccc(S(=O)(=O)NCC(c2ccc3c(c2)OCO3)N2CCN(c3ccccc3)CC2)cc1 (centres undefined)	5%	23µM*	u	u	-25	-5
O=C(COC(=O)/C=C/c1ccc(Cl)cc1)Nc1cccc(S(=O)(=O)NC2=NCCCCC2)c1	0%	-30%	u	-9	-7	-84*
CC(=O)c1cccc(NCC(=O)Nc2cccc(S(=O)(=O)N3CCCCC3)c2)c1	x	u	u	-6	-7	-3
COCCOc1cc(NC(=O)c2sccc2Oc2ccc([N+](=O)[O-])cc2F)c(Cl)cc1Cl	0%	18µM*	u	-14	u	-19
CCn1c(SCC(=O)N2CCc3ccccc3C2)nc2sc(C)c(C)c2c1=O	3%	21µM*	u	15	-1	-14
Cc1cc(N2CCN(C)CC2)nc2ccc(NC(=O)c3ccc(C(C)(C)C)cc3)cc12	12%	4.6µM*	7.3µM*	x	x	x
O=C1CC(c2cccc(Cl)c2)Cc2nc(N3CCN(c4ccccc4)CC3)ncc21 (centres undefined)	7%	-4%	-3%	9	5	9
O=C(NNC(=O)C1C2C=CC(C2)C1C(=O)O)c1ccccc1O (centres undefined)	-3%	12%	2%	5	4	4
C#CCN1C=CC(=O)[C@@H](OC(=O)NCCC)[C@H]1c1ccccc1Br	x	-11%	-27%	-15	8	2
C=CCN1c2ccc(Br)cc2C(=O)CS1(=O)=O	2%	u	u	31	8	14
COc1cc2[nH]c(C(=O)N3CCN(c4ccccc4F)CC3)cc2c(OC)c1OC	x	u	u	-1	-8	x
